Drawing on ChEMBL document CHEMBL1157539, “Thousands of chemical starting points for antimalarial lead identification” (Nature, 2010), this text covers Inhibition for 29 compounds.

Molecules are shown by their SMILES.

Common to all, as to format: functional
For assay [1], the system named is Plasmodium falciparum. Briefly: GSK_TCMDC: Inhibition of Plasmodium falciparum 3D7 in whole red blood cells, using parasite LDH activity as an index of growth. Test compounds present at 2uM.
Assay [2] has as its system Plasmodium falciparum. Put plainly: GSK_TCMDC: Inhibition of Plasmodium falciparum Dd2 in whole red blood cells, using parasite LDH activity as an index of growth. Test compounds present at 2uM.
Assay [3] relates to HepG2. Put plainly: GSK_TCMDC: Percent inhibition of human HepG2 cell line. Test compounds present at 10uM.

By Inhibition is commonly meant the change of the read-out against control, counted positive when it falls. Low readings indicate little suppression, high ones strong suppression. For `CCC(C)CC(=O)Nc1ccc(OC)c(S(=O)(=O)N[C@@H]2CCN(C#N)C2)c1` (some centres not stated), the Inhibition in assay [1] came out at 94%; in assay [2], 77%; in assay [3] it was 16%.
With `O=C(Nc1ccc(F)cc1)c1cnc(N2CCN(c3ccncc3)CC2)c(Cl)c1.O=C(O)C(F)(F)F`, the Inhibition in assay [1] worked out at 100%; in assay [2] it was 81%; in assay [3] it was 41%.
For `COc1cc(Cc2cnc(N)nc2N)cc(OCCCCc2nnn[nH]2)c1OC`, the results for the Inhibition in assay [1], in assay [2] and in assay [3] were 97%, 0% and 7%, respectively.
Taken in the same sequence, the figures for `O=C(NCc1cccc2ccccc12)C1CCCN(C(=O)c2ccc(O)c(-c3ccc(Cl)c(Cl)c3)c2)C1` (configuration not stated) were 92%, 23% and 1%.
Regarding `Br.COc1ccc(OCCCCON2C(=N)N=C(N)NC2(C)C)cc1`, the Inhibition in assay [1] was 92%; in assay [2], 95%; in assay [3] it was 54%.
As for `O=C(Nc1nc2cc(S(=O)(=O)NCc3ccc(Cl)c(Cl)c3)ccc2n1CCCn1ccnc1)c1ccc(Cl)cc1.O=C(O)C(F)(F)F`, the Inhibition was found to be 100% in assay [1], 44% in assay [2] and 0% in assay [3].
For `CCCCC(N)COc1cccc2c(-c3ccncc3)c(-c3cccc(NC(=O)Nc4ccccc4)c3)nn12` (configuration not stated), the Inhibition in assay [1] is reported as 100%; in assay [2], 82%; in assay [3], 13%.
`CCc1nc(N)nc(N)c1-c1cccc(Cl)c1`: the Inhibition in assay [1] was 94%; in assay [2], 1%; in assay [3] it was 60%.
For `COc1c(C2CCN(CCCCNC(=O)c3ccc(-c4ccc(Cl)cc4)c(OCCN(C)C)c3)CC2)ccc2c1CCCC2` the same measures were 100%, 86% and 100%.
As for `COc1c(C2CCN(CCCCNC(=O)c3ccc(-c4ccc(Cl)cc4)cc3)CC2)ccc2c1C(C)(C)CCC2(C)C`, the values for the Inhibition in assay [1], in assay [2] and in assay [3] were 95%, 42% and 94%, respectively.
Take `CC(C)C(C(=O)n1ncc2c3c(N)nc(N)nc3ccc21)C(C)C`: the values for the Inhibition in assay [1], in assay [2] and in assay [3] were 98%, 8% and 67%, respectively.
For `CC1(C)N=C(N)N=C(N)N1OCc1ccc2c(c1)OCO2` the same measures were 93%, 86% and 66%.
As for `CN(C)CCN(C)Cc1ccc(-c2ccc3c(Nc4ccc(F)cc4Cl)ccnc3c2)o1`, the Inhibition came out at 100% in assay [1], 100% in assay [2] and 31% in assay [3].
`COCCCN=C(S)NN=C(C)c1ccccn1`: the Inhibition in assay [1] was 100%; in assay [2], 99%; in assay [3], 55%.
On to `Cc1cccc2nc(-c3ccc(-c4ccc(NC(=O)Nc5ccc(Cl)cc5)cc4)cc3)[nH]c12`, for which the Inhibition is 100% in assay [1], 100% in assay [2] and 52% in assay [3].
Regarding `Cc1ccc(CN2CCC(C(=O)Nc3ccc(-c4cc5ccccc5[nH]4)cc3)CC2)o1`, the values for the Inhibition in assay [1], in assay [2] and in assay [3] were 92%, 40% and 19%, respectively.
Consider `CC(NC(=O)c1ccc(O)c(-c2ccc(Cl)c(Cl)c2)c1)C(=O)NCCN1CCCC1` (configuration not stated), for which the Inhibition is given as 99% in assay [1], 9% in assay [2] and 0% in assay [3].
For `O=C(Nc1cccc(CN2CCCN(Cc3cccc(Cl)c3)CC2)c1)c1ccc(-c2ccccc2)cc1.O=C(O)C(F)(F)F` the same measures were 86%, 14% and 44%.
Regarding `CN(C)CCNc1cc(-c2ccc3ccccc3c2)nc2ccccc12`, the figures for the Inhibition in assay [1], in assay [2] and in assay [3] were 100%, 58% and 24%, respectively.
As to `Cc1nc(Nc2ccc(C)c(Cl)c2)c2c(C)noc2n1`, the Inhibition in assay [1] was found to be 94%; in assay [2], 72%; in assay [3] it was 0%.
With `Cc1cc(N2CCCC2)nc(Nc2ccc(NC(=O)C(C)C)cc2)n1`, the Inhibition in assay [1] turned out to be 97%; in assay [2] it was 36%; in assay [3] it was 40%.
For `C[C@H]1CN(Cc2cccc(-c3cc(CNC(=O)c4cccc(CC5CCN(C)CC5)c4)ccc3F)c2)CCN1C`, the Inhibition in assay [1] came out at 100%; in assay [2], 99%; in assay [3] it was 42%.
As for `CC(C)C(=O)NC(c1ccc(N(C)C)cc1)c1cc(Cl)c2cccnc2c1O` (configuration not stated), the Inhibition came out at 87% in assay [1], 64% in assay [2] and 61% in assay [3].
For `COCCN1CCN(Cc2cccc(-c3ccc(-c4nc5ccccc5[nH]4)cc3)c2)CC1.O=C(O)C(F)(F)F` the same measures were 100%, 50% and 9%.
As for `O=C(Nc1cccc(-c2ccc(-c3nc4ccccc4[nH]3)cc2)c1)c1ccncc1`, the Inhibition is 100% in assay [1], 58% in assay [2] and 30% in assay [3].
For the compound `COc1ccc(Cl)cc1-c1nc(C(=O)NCCN2CCCCC2)c(C(C)C)s1.O=C(O)C(F)(F)F`, the Inhibition in assay [1] was found to be 100%; in assay [2], 37%; in assay [3], 14%.
`O=C(/C=C/c1ccc(Cl)c(Cl)c1)N1CCC(NCc2c[nH]c3ccccc23)CC1`: the Inhibition was 94% in assay [1], 4% in assay [2] and 36% in assay [3].
Consider `O=C(O)C(F)(F)F.c1cncc(CCNCc2ccc(-c3cccc(-c4nc5ccccc5[nH]4)c3)cc2)c1`, for which the Inhibition in assay [1] is on record as 100%; in assay [2], 99%; in assay [3], 39%.
Turning to `CCN(CC)Cc1cc(Nc2c3ccc(Cl)cc3nc3cccc(OC)c23)ccc1O.Cl`, the figures for the Inhibition in assay [1], in assay [2] and in assay [3] were 100%, 98% and 8%, respectively.
